Consider 39 molecules from PubChem BioAssay (NCATS).

SMILES strings stand for the structures. Inconclusive results are not listed. A call without a number means that no potency is given here. Unmarked numbers belong to inactive results. Activity calls are given as the source filed them. The call rests on the fitted dose curve; in most records, active means well fitted cell-killing curve with a large enough effect; inconclusive means small, poorly fitted or top-dose-only effect, or effect the other way; inactive means flat fitted curve, though single readings scatter.
Potency means the concentration at half of the fitted maximal effect.

The first assay concerns C33A. Put plainly: Primary qHTS to identify gynecologic anti-cancer compounds using libraries of approved drugs and bioactive compounds (AID 1345084). Further: nearly all actives have a fitted effect of over 55% in size. Conditions: Gynecologic cancer cell panel viability, ATPlite luminescence, 48 h; series mostly up to 57.5 µM. In a few lines: (§1)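 Cells, 1,000 per well, were allowed to settle for 16 h at 37 C before compound addition. Five concentrations were tested for 48 h, and viability was read by ATPlite luminescence after 15 min at room temperature.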
With `Cc1cccc(C)c1-n1c(=O)c2cnc(Nc3ccc(N4CCN(C)CC4)cc3)nc2n2c3ccccc3nc12`, the Potency is 2.82 µM (active).

As to `NC1CCC(Nc2cc(-c3cccc(NCc4cccc(F)c4)n3)c(Cl)cn2)CC1` (stereo not drawn), the Potency was 1.26 µM (active).

Regarding `C=C[C@]1(C)C[C@H](O)[C@@H]2[C@H](OC(=O)[C@@H]2C)C1/C(C)=C/O[C@@H]1O[C@H](CO)[C@@H](O)[C@H](O)[C@H]1O` (stereo partly drawn), the Potency entry is “inactive”.

Take `C[C@H](NC(c1cccc(C[P+](=O)O)c1)[C@H](C)O)c1ccc(Cl)c(Cl)c1` (stereo partly drawn): the Potency entry is “inactive”.

Regarding `O=C(N/N=C/c1ccc(O)c(O)c1)c1cc2ccccc2cc1O`, the Potency result is “inactive”.

`CO[C@H]1C[C@@H]2CC[C@@H](C)[C@@](O)(O2)C(=O)C(=O)N2CCCC[C@H]2C(=O)O[C@H]([C@H](C)C[C@H]2CC[C@@H](OP(C)(C)=O)[C@H](OC)C2)CC(=O)[C@H](C)/C=C(\C)[C@@H](O)[C@@H](OC)C(=O)[C@H](C)C[C@H](C)/C=C/C=C/C=C/1C`: the Potency result is “inactive”.

On to `CC(C)=CCC/C(C)=C/CO[C@@H]1O[C@H](CO)[C@@H](O)[C@H](O)[C@H]1O`, for which the Potency entry is “inactive”.

Turning to `O=C(O)CCCCCC[C@H]1C(=O)NC(=O)N1CC[C@@H](O)C1CCCCC1`, the Potency result was “inactive”.

Regarding `CCC(O)(C(=O)OCc1ccccc1NC(=O)CCC(=O)O)C(C)O` (stereo not drawn), the Potency result is “inactive”.

In the case of `COC(=O)C[C@H]1[C@]2(C)C3=C(C)[C@H](c4ccoc4)C[C@H]3O[C@@H]2[C@H](OC(C)=O)C2[C@](C)(C(=O)OC)C=CC(=O)[C@@]21C` (stereo partly drawn), the Potency entry is “inactive”.

Regarding `C=C(C(=O)O)[C@H]1C[C@]2(C)[C@@H](O)CC[C@]23O[C@H]1C[C@@H]3C`, the Potency entry was “inactive”.

As for `COc1c(/C=C/C(C)(C)O)ccc2c1C(=O)OCc1cc(C)cc(O)c1O2`, the Potency entry was “inactive”.

For the molecule `Cc1cc(C)c(CNC(=O)c2cc(-c3ccc(CN4CCOCC4)cc3)cc3c2cnn3C2CCCC2)c(=O)[nH]1`, the Potency entry is “inactive”.

On to `O=C(O)c1ccc(CN2CCC(CN[C@@H]3C[C@H]3c3ccccc3)CC2)cc1`, for which the Potency entry is “inactive”.

For the molecule `COc1ccc(N2CCOCC2)c2sc(NC(=O)N3CCC(C)(O)CC3)nc12`, the Potency entry was “inactive”.

On to `CCC(COC)n1nnc2c(Nc3ccc(OC)cc3C)nc(C)cc21` (stereo not drawn), for which the Potency result was “inactive”.

Regarding `CC(=O)OC1C[C@@]2(C)[C@@H](CC[C@@H](C)[C@]23Cc2c(O)cc4c(c2O3)CNC4=O)C(C)(C)[C@@H]1O` (stereo partly drawn), the Potency entry is “inactive”.

As for `OC/C=C/C=C/[C@H]1Cc2cc(O)cc(O)c2O1`, the Potency result is “inactive”.

Consider `C/C=C/C1=CC2=C(CO1)C(=O)C(C)(O)C(OC(=O)c1c(C)cc(OC)cc1O)C2` (stereo not drawn), for which the Potency result was “inactive”.

The subject of the next assay is CASKI. The assay is described as above. The following applies: Gynecologic cancer cell panel viability, ATPlite luminescence, 48 h; series mostly up to 57.5 µM. A digest of the protocol: as §1
For the molecule `C=C1[C@@H]2CC[C@@H]3[C@@](CCC4C(C(=O)O)(C(=O)O)C[C@@H](O[C@@H]5O[C@H](CO)[C@@H](O)[C@H](O)[C@H]5OC(=O)CC(C)C)C[C@]43C)(C2)[C@H]1O` (stereo partly drawn), the Potency entry was “inactive”.

Consider `N[C@@]1(C(=O)O)CC[C@H]2[C@H](C(=O)O)[C@H]21`, for which the Potency result is “inactive”.

In the case of `C[C@@H]1O[C@@H](O[C@H]2[C@@H]3C=CO[C@@H](O[C@@H]4O[C@H](CO)[C@@H](O)[C@H](O)[C@H]4O)[C@@H]3[C@@]3(CO)O[C@@H]23)[C@H](OC(=O)/C=C/c2ccccc2)[C@H](O)[C@H]1O`, the Potency entry is “inactive”.

`C[C@@H]1CC[C@]2(C(=O)O[C@@H]3O[C@H](CO)[C@@H](O)[C@H](O)[C@H]3O)CC[C@]3(C)C(=CCC4[C@@]5(C)C[C@@H](O)[C@H](O)[C@](C)(C(=O)O)C5CC[C@]43C)[C@@H]2[C@]1(C)O` (stereo partly drawn): the Potency result was “inactive”.

With `C=C1CN(Cc2ccc(C(=O)Nc3ccccc3N)cc2)C(=O)c2ccccc21`, the Potency was 4.47 µM (active).

Regarding `COc1ccc(C(=O)n2c(C)c(Cc3cccc(O[C@@H](C)C(=O)O)c3)c3cc(OC(F)(F)F)ccc32)cc1`, the Potency result is “inactive”.

As to `Cc1ccc([N+](=O)[O-])cc1S(=O)(=O)N(C)/N=C/c1cnc2ccc(Br)cn12`, the Potency is 0.316 µM (active).

With `C[C@@H]1O[C@@H](O[C@@H]2[C@@H](O)[C@H](O[C@H]3CC[C@@]4(C)C(CC[C@]5(C)C4CC=C4[C@@H]6CC(C)(C)CC[C@]6(C(=O)O[C@@H]6O[C@H](CO)[C@@H](O)[C@H](O)[C@H]6O)CC[C@]45C)C3(C)C)O[C@H](C(=O)O)[C@H]2O)[C@H](O)[C@H](O)[C@H]1O` (stereo partly drawn), the activity change, negative = cytotoxicity is 17% [at 11.6 µM].

As for `CCOC(=O)C(CCc1ccccc1)NC(C)C(=O)N1C(=O)N(C)CC1C(=O)O` (stereo not drawn), the Potency entry is “inactive”.

Take `CC1=CCC2C(C)(C)CCC[C@]2(C)[C@@]12CC[C@](C)(CC(=O)O)O2` (stereo partly drawn): the Potency result is “inactive”.

As to `CC1CCC2C(C)(C)[C@@H](O)CC[C@]2(C)C12Cc1c(O)cc3c(c1O2)CN(C(CCC(=O)O)C(=O)O)C3=O` (stereo partly drawn), the Potency result was “inactive”.

As for `Cc1cc(NC(=O)Nc2ccc(F)c(F)c2)n(-c2ccccc2)n1`, the Potency entry is “inactive”.

Take `CC(/C=C/C1=CC2=CC(=O)C(C)(O)C(O)C2=CO1)=C\C(C)CCO` (stereo not drawn): the Potency entry is “inactive”.

Take `CO[C@H]1C[C@@H]2CC[C@@H](C)[C@@](O)(O2)C(=O)C(=O)N2CCCC[C@H]2C(=O)O[C@H]([C@H](C)C[C@@H]2CC[C@H](n3cnnn3)[C@H](OC)C2)CC(=O)[C@H](C)/C=C(\C)[C@@H](O)[C@@H](OC)C(=O)[C@H](C)C[C@H](C)/C=C/C=C/C=C/1C`: the Potency entry was “inactive”.

Turning to `Cn1c(=O)cc(N2CCCC(N)C2)n(Cc2cc(F)ccc2C#N)c1=O` (stereo not drawn), the Potency entry was “inactive”.

In the case of `CCN1CCN(Cc2ccc(NC(=O)c3ccc(C)c(/C=C/c4cnc5[nH]ccc5c4OC)c3)cc2C(F)(F)F)CC1`, the Potency was 12.6 µM (active).

With `COc1c(Nc2ncc(Cl)c(N[C@H]3[C@@H](C(N)=O)[C@@H]4C=C[C@H]3C4)n2)ccc2c1CC[C@@H](N1CCOCC1)CC2`, the Potency entry was “inactive”.

As for `CNC(=S)NS(=O)(=O)c1cc(CCNC(=O)c2cc(Cl)ccc2OC)ccc1OC`, the Potency result was “inactive”.

Turning to `COc1ccc(CC2NCCc3c2[nH]c2ccc(C)cc32)cc1OC` (stereo not drawn), the Potency entry is “inactive”.

With `O=C(/C=C/c1cccc(S(=O)(=O)Nc2ccccc2)c1)NO`, the Potency was 8.91 µM (active).

On to `Cc1cccc(C)c1-n1c(=O)c2cnc(Nc3ccc(N4CCN(C)CC4)cc3)nc2n2c3ccccc3nc12`, for which the Potency is 14.1 µM (active).

Consider `NC1CCC(Nc2cc(-c3cccc(NCc4cccc(F)c4)n3)c(Cl)cn2)CC1` (stereo not drawn), for which the Potency is 0.891 µM (active).

For `C=C[C@]1(C)C[C@H](O)[C@@H]2[C@H](OC(=O)[C@@H]2C)C1/C(C)=C/O[C@@H]1O[C@H](CO)[C@@H](O)[C@H](O)[C@H]1O` (stereo partly drawn), the Potency entry is “inactive”.

As to `C[C@H](NC(c1cccc(C[P+](=O)O)c1)[C@H](C)O)c1ccc(Cl)c(Cl)c1` (stereo partly drawn), the Potency result was “inactive”.

Consider `O=C(N/N=C/c1ccc(O)c(O)c1)c1cc2ccccc2cc1O`, for which the Potency entry was “inactive”.

With `CO[C@H]1C[C@@H]2CC[C@@H](C)[C@@](O)(O2)C(=O)C(=O)N2CCCC[C@H]2C(=O)O[C@H]([C@H](C)C[C@H]2CC[C@@H](OP(C)(C)=O)[C@H](OC)C2)CC(=O)[C@H](C)/C=C(\C)[C@@H](O)[C@@H](OC)C(=O)[C@H](C)C[C@H](C)/C=C/C=C/C=C/1C`, the Potency entry was “inactive”.

On to `CC(C)=CCC/C(C)=C/CO[C@@H]1O[C@H](CO)[C@@H](O)[C@H](O)[C@H]1O`, for which the Potency result was “inactive”.

As to `O=C(O)CCCCCC[C@H]1C(=O)NC(=O)N1CC[C@@H](O)C1CCCCC1`, the Potency entry is “inactive”.

In the case of `CCC(O)(C(=O)OCc1ccccc1NC(=O)CCC(=O)O)C(C)O` (stereo not drawn), the Potency result was “inactive”.

For `COC(=O)C[C@H]1[C@]2(C)C3=C(C)[C@H](c4ccoc4)C[C@H]3O[C@@H]2[C@H](OC(C)=O)C2[C@](C)(C(=O)OC)C=CC(=O)[C@@]21C` (stereo partly drawn), the Potency entry was “inactive”.

In the case of `C=C(C(=O)O)[C@H]1C[C@]2(C)[C@@H](O)CC[C@]23O[C@H]1C[C@@H]3C`, the Potency entry is “inactive”.

As to `COc1c(/C=C/C(C)(C)O)ccc2c1C(=O)OCc1cc(C)cc(O)c1O2`, the Potency result is “inactive”.

Take `Cc1cc(C)c(CNC(=O)c2cc(-c3ccc(CN4CCOCC4)cc3)cc3c2cnn3C2CCCC2)c(=O)[nH]1`: the Potency result is “inactive”.

Consider `O=C(O)c1ccc(CN2CCC(CN[C@@H]3C[C@H]3c3ccccc3)CC2)cc1`, for which the Potency result was “inactive”.

For the molecule `COc1ccc(N2CCOCC2)c2sc(NC(=O)N3CCC(C)(O)CC3)nc12`, the Potency result is “inactive”.

Regarding `CCC(COC)n1nnc2c(Nc3ccc(OC)cc3C)nc(C)cc21` (stereo not drawn), the Potency result is “inactive”.

`CC(=O)OC1C[C@@]2(C)[C@@H](CC[C@@H](C)[C@]23Cc2c(O)cc4c(c2O3)CNC4=O)C(C)(C)[C@@H]1O` (stereo partly drawn): the Potency result was “inactive”.

On to `OC/C=C/C=C/[C@H]1Cc2cc(O)cc(O)c2O1`, for which the Potency entry is “inactive”.

Take `C/C=C/C1=CC2=C(CO1)C(=O)C(C)(O)C(OC(=O)c1c(C)cc(OC)cc1O)C2` (stereo not drawn): the Potency entry is “inactive”.
